Experimental data reported in PubChem BioAssay.
Where “and” joins values, the source holds several entries; their conditions need not be identical. Equal entries are not always repeated. Records with an inconclusive call do not appear. Calls of active or inactive are those of the source. Rule as the data show it, unless noted: active = inhibition above about 80%; inactive = the rest.

How the values were obtained:
[1] = target: Mitogen-activated protein kinase 7 (Homo sapiens) (UniProt Q13164); assay: Gal4-ERK5 driven luciferase induction – cell-based, HTS, primary screen (AID 1508626;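 active = luciferase signal above three times the same-plate solvent-only control wells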;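 also: luciferase driven by Gal4-ERK5 fusion binding five Gal4 sites before minimal TATA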); details: HeLa Gal4-ERK5 transactivation, 18 h, at 5 µM, stronger effect = higher value
Sequence of Mitogen-activated protein kinase 7 (Homo sapiens) (Q13164 whole entry, looked up, the tested form may be a part): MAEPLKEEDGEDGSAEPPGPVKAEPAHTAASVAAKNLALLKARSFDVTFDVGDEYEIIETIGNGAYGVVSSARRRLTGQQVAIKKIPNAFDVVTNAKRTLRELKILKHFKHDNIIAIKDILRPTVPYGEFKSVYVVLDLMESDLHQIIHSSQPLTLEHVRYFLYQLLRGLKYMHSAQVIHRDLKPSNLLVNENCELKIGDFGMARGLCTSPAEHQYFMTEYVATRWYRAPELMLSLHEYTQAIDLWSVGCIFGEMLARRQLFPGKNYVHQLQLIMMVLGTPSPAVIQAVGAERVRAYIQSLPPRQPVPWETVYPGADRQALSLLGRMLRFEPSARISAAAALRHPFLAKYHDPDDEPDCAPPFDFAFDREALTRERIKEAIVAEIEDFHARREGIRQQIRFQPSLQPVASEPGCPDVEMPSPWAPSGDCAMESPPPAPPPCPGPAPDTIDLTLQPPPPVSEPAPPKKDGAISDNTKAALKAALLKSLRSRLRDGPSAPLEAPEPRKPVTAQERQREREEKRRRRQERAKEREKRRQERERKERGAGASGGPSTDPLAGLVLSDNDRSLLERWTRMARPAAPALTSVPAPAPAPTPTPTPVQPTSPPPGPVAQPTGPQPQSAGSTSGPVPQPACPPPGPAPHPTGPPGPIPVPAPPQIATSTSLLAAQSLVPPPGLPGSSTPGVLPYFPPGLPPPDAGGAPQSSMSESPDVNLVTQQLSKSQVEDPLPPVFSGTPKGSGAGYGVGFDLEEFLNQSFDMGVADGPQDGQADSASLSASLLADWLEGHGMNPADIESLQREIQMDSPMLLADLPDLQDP

[2] = galactose survival enhancers in mitochondrial complex I cybrids – cell-based, galactose medium, ATP luminescence, primary screen (AID 1645843;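 active = z-score of at least 1.8 in each of two replicates, scored against plate mean and spread of sample wells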;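 also: positive z means more ATP and so rescue of galactose-driven cybrid death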); details: complex I mutant cybrid cells, 72 h, stronger effect = higher value
[3] = viability loss in pontine glioma line – cell-based, JHH-DIPG-1, MIPE4.0, CellTiter-Glo, qHTS, dose response (AID 1347062; cut-off not given, nearly all actives have AC50 up to about 27 µM;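 as to AC50: cells exposed to compound for two days before readout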); details: JHH-DIPG-1 viability, CellTiter-Glo ATP luminescence
[4] = viability loss in pontine glioma line – cell-based, SU-DIPG-IV, MIPE4.0, CellTiter-Glo, qHTS, dose response (AID 1347063; cut-off not given, nearly all actives have AC50 up to about 30 µM;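 also: compound exposure lasted 48 hours before the viability readout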); details: CellTiter-Glo ATP luminescence
[5] = viability loss in pontine glioma line – cell-based, SU-DIPG-XXV, MIPE5.0, CellTiter-Glo, qHTS, dose response (AID 1347065; cut-off not given, nearly all actives have AC50 up to about 26 µM;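 also: cells exposed to compound for 48 hours before ATP readout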); details: CellTiter-Glo ATP luminescence
[6] = growth inhibition of DIPG cells – cell-based, MIPE4.0 library, CellTiter-Glo luminescence, qHTS (AID 1347066; cut-off not given, nearly all actives have AC50 up to about 30 µM;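 also: cells exposed to compound for 48 hours before readout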); details: SU-DIPG-VI viability, CellTiter-Glo ATP luminescence
[7] = JHH-DIPG-1 glioma cell viability, MIPE5.0 library, CellTiter-Glo luminescence, qHTS (AID 1347067; cut-off not given, nearly all actives have AC50 up to about 26 µM;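 also: cells exposed to compound for 48 hours before readout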); details: JHH-DIPG-1 glioma viability, CellTiter-Glo ATP luminescence
[8] = viability loss in pontine glioma line – cell-based, SU-DIPG-XIII, MIPE5.0, CellTiter-Glo, qHTS, dose response (AID 1347064; cut-off not given, nearly all actives have AC50 up to about 23 µM); details: CellTiter-Glo ATP luminescence
[9] = growth inhibition of DIPG cells – cell-based, MIPE5.0 library, qHTS (AID 1347068; cut-off not given, nearly all actives have IC50 up to about 30 µM); details: SU-DIPG-XXV viability
[10] = growth inhibition, single agents and combos, LFS_MB_1R, cell-based, cisplatin or BGB combos, synergistic combos for chromothripsis tumors (AID 1671452); details: LFS_MB_1R medulloblastoma cells, stronger effect = higher value;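 also: cells exposed for 96 hours before readout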
[11] = growth inhibition, single agents and combos, CRL2098, cell-based, BGB or cisplatin IC20 combos, synergistic combos for chromothripsis tumors (AID 1671454); details: CRL2098 osteosarcoma cells, drug combinations, stronger effect = higher value;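 also: cells exposed for 96 h before readout; 0% = vehicle DMSO and 100% = killing by high DMSO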
[12] = growth inhibition, single agents and combos, HD-MB03, cell-based, BGB or cisplatin IC20 combos, synergistic combos for chromothripsis tumors (AID 1671455; in the data active = inhibition above about 83%;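 also: 0% = vehicle DMSO and 100% = high DMSO as cytotoxic control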); details: HD-MB03 medulloblastoma cells, stronger effect = higher value
[13] = growth inhibition, single agents and combos, UWB1.289, cell-based, BGB or cisplatin combos, synergistic combos for chromothripsis tumors (AID 1671456); details: UWB1.289 ovarian carcinoma cells, stronger effect = higher value;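 also: cells exposed to compound for four days; 0% = vehicle DMSO and 100% = killing by high DMSO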
[14] = growth inhibition, single agents and combos, LFS_MB_2R, cell-based, cisplatin combos, synergistic combos for chromothripsis tumors (AID 1671457); details: LFS_MB_2R medulloblastoma cells, stronger effect = higher value;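 also: cells exposed to compound for four days before readout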
[15] = UWB1.289_BRCA1 ovarian cancer growth, cell-based, BGB or cisplatin combinations (AID 1671459); details: UWB1.289 BRCA1 ovarian carcinoma, drug combinations, stronger effect = higher value
[16] = drug combination toxicity in non-malignant astrocytes – cell-based, BGB or cisplatin IC20 combos, cytotoxicity control for chromothriptic childhood tumor combination screen (AID 1671460); details: Human astrocytes, viability inhibition, drug combinations, at 0.5 µM, stronger effect = higher value;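 also: cells exposed to compounds for 96 hours before viability readout; 0% = vehicle and 100% = killing control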
[17] = BT084 cell growth, single and combined drugs, ICGC_MB145, cisplatin and BGB IC40 combos (AID 1671461); details: BT084 medulloblastoma cells, drug combinations, stronger effect = higher value;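 also: cells exposed to drugs for 96 hours; 0% = vehicle DMSO and 100% = high DMSO full killing control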
[18] = RCMB18 cell growth, single agent and combined, cisplatin and BGB IC40 combos (AID 1671462); details: RCMB18 medulloblastoma cells, stronger effect = higher value;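 also: cells exposed to compound for four days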
[19] = CRL1545 cell growth, single agent and combined, cisplatin and BGB IC20 combos (AID 1671464); details: CRL1545 osteosarcoma cells, stronger effect = higher value;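 also: cells exposed to compound for 96 hours before readout; 0% = vehicle DMSO and 100% = high DMSO killing control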
[20] = target: ATP-dependent translocase ABCB1 (Homo sapiens) (UniProt P08183); assay: P-glycoprotein substrate transport blockade – cell-based (AID 377; in the data active = fluorescence slope change above about 50%); details: MDR1-expressing cells, fluorescent substrate accumulation slope; stronger effect = higher value; concentration not given here
Sequence of ATP-dependent translocase ABCB1 (Homo sapiens) (P08183 whole entry, looked up): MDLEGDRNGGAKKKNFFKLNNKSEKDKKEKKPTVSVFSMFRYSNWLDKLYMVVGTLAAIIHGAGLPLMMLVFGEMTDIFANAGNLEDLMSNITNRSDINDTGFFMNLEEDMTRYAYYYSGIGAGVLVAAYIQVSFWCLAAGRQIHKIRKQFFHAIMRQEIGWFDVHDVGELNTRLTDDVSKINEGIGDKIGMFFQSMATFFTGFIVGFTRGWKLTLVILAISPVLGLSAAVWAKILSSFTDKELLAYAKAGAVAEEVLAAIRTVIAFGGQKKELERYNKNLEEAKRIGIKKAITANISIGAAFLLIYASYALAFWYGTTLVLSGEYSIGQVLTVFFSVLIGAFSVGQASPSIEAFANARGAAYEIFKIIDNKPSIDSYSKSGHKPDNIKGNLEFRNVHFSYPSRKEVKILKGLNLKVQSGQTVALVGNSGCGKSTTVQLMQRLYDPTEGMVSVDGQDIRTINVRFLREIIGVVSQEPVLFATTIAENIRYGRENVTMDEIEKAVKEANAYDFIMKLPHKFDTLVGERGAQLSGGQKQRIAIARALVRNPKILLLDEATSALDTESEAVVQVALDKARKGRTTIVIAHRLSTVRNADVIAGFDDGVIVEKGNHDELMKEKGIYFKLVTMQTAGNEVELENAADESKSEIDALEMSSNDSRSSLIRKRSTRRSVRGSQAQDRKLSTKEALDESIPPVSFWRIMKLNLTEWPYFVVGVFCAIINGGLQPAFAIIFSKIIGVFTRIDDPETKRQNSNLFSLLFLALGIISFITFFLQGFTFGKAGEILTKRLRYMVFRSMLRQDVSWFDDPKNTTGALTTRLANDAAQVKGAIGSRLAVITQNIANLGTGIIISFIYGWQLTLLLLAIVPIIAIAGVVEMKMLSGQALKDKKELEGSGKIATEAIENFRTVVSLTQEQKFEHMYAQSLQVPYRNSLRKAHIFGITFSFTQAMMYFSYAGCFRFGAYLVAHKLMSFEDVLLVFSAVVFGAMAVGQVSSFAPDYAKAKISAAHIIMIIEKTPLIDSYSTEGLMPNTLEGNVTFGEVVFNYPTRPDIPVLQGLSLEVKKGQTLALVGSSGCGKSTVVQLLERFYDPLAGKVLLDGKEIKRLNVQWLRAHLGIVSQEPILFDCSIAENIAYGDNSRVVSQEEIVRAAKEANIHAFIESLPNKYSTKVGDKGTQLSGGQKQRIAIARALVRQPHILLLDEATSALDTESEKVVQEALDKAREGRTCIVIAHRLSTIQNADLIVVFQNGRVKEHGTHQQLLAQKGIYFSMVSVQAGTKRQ

[21] = measured here: combination with BGB IC40, at 0.05 µM
[22] = measured here: combination with cisplatin, at 0.5 µM
[23] = measured here: combination with cisplatin, at 5 µM
[24] = measured here: combination with BGB at IC20, at 0.5 µM
[25] = measured here: combination with cisplatin at IC20, at 0.5 µM
[26] = measured here: combo with BGB at IC20, at 0.5 µM
[27] = measured here: combo with cisplatin at IC20, at 0.5 µM
[28] = measured here: inhibition with BGB combination, at 0.05 µM
[29] = measured here: inhibition with cisplatin combination, at 0.05 µM
[30] = BGB combination, concentration series, at 5 µM
[31] = cisplatin combination, concentration series, at 5 µM
[32] = measured here: combo with BGB IC20
[33] = measured here: combo with cisplatin IC20
[34] = cisplatin combination, at 0.5 µM
[35] = measured here: BGB IC40 combination 0.05 uM, at 0.05 µM
[36] = measured here: BGB IC40 combination, at 0.05 µM
[37] = measured here: with BGB IC20 combination, at 0.5 µM
[38] = measured here: with cisplatin IC20 combination, at 0.5 µM

CCCN(CCC)CCc1cccc2c1CC(=O)N2
luciferase signal [1]: 48 AU (inactive) | z-score [2]: 0.47 (inactive)

Cc1cc(=O)oc2cc(O)ccc12
outcome [3]: inactive | outcome [4]: inactive | outcome [5]: inactive | outcome [6]: inactive | outcome [7]: inactive

COc1cc2ncnc(Nc3ccc(F)c(Cl)c3)c2cc1OCCCN1CCOCC1
AC50 [3]: 19.1 µM (active) | AC50 [4]: 10.8 µM (active) | outcome [8]: inactive | outcome [5]: inactive | AC50 [6]: 38.2 µM (active) | outcome [7]: inactive | outcome [9]: inactive | z-score [2]: -0.29 (inactive) and 0.3 (inactive)

Clc1ccc(C(Cn2ccnc2)OCc2ccsc2Cl)c(Cl)c1 (stereo unspecified)
outcome [3]: inactive | luciferase signal [1]: 72 AU (inactive) | z-score [2]: -1.6 (inactive)

O=C(CCCN1CCC(O)(c2ccc(Br)cc2)CC1)c1ccc(F)cc1
luciferase signal [1]: 52 AU (inactive)

CC(C(=O)O)c1ccc2c(c1)Cc1cccnc1O2 (stereo unspecified)
z-score [2]: 0.415 (inactive)

Nc1ccc2cc3ccc(N)cc3nc2c1
z-score [2]: -2.66 (inactive) | inhibition ([10]; at 0.5 µM): -22.9% (inactive) | inhibition [10, 21]: -30.9% | inhibition [10, 22]: -45.7% | inhibition [10, 23]: 99.1% | inhibition ([11]; at 0.5 µM): -33.9% (inactive) | inhibition [11, 24]: -34.4% | inhibition [11, 25]: -50.2% | inhibition ([12]; at 0.5 µM): -6.54% (inactive) | inhibition [12, 26]: 19.2% | inhibition [12, 27]: -34.6% | inhibition ([13]; at 0.5 µM): -1.27% (inactive) | inhibition [13, 28]: -20.6% | inhibition [13, 29]: -13.2% | inhibition ([14]; at 0.5 µM): -9.07% (inactive) | inhibition [14, 22]: -2.23% | inhibition [14, 23]: 84.3% | inhibition [15, 30]: 100% | inhibition ([15]; at 0.5 µM): -1.03% (inactive) | inhibition [15, 31]: 115% | inhibition [16]: -4.99% (inactive) | inhibition [16, 32]: 0.031% | inhibition [16, 33]: -30.9% | inhibition ([17]; at 0.5 µM): -51.8% (inactive) | inhibition [17, 34]: -55.3% | inhibition ([17]; cisplatin combination, at 5 µM): 80.4% | inhibition [17, 35]: -6.84% | inhibition ([17]; single agent, at 5 µM): 89.8% | inhibition ([18]; at 0.5 µM): -8.62% (inactive) | inhibition ([18]; cisplatin combo, at 5 µM): 83.1% | inhibition [18, 36]: 9.55% | inhibition [18, 22]: -20.8% | inhibition ([18]; single agent, at 5 µM): 73.5% | inhibition ([19]; at 0.5 µM): -34.4% (inactive) | inhibition [19, 37]: -17.3% | inhibition [19, 38]: -43% | inhibition ([19]; single agent, at 0.05 µM): -52.5% | inhibition ([19]; single agent, at 5 µM): 100%

CC(=O)CC(c1ccc([N+](=O)[O-])cc1)c1c(O)c2ccccc2oc1=O (stereo unspecified)
fluorescence slope change [20]: 22.3% (inactive)

CNCCc1ccccn1
fluorescence slope change [20]: 28.1% (inactive) | luciferase signal [1]: 64 AU (inactive)

CN1C(=O)OC(C)(C)C1=O
fluorescence slope change [20]: 1.5% (inactive)

Cc1ncc(CO)c(CO)c1O
luciferase signal [1]: 160 AU (inactive)

CN(C(=O)C(Cl)Cl)c1ccc(OC(=O)c2ccco2)cc1
luciferase signal [1]: 44 AU (inactive)

CC1CCc2c(N3CCC(O)CC3)c(F)cc3c(=O)c(C(=O)O)cn1c23 (stereo unspecified)
z-score [2]: 1.2 (inactive)

COc1cc(C(=O)N2CCOCC2)cc(OC)c1OC
luciferase signal [1]: 48 AU (inactive)

O=C(Nc1ccccc1)OCC(CN1CCCCC1)OC(=O)Nc1ccccc1 (stereo unspecified)
fluorescence slope change [20]: 147% (active)

CC[N+](CC)(CC(=O)Nc1c(C)cccc1C)Cc1ccccc1
luciferase signal [1]: 36 AU (inactive)

Oc1c(I)cc(Cl)c2cccnc12
luciferase signal [1]: 52 AU (inactive)

OC1(c2ccc(Cl)c(C(F)(F)F)c2)CCN(CCCC(c2ccc(F)cc2)c2ccc(F)cc2)CC1
luciferase signal [1]: 60 AU (inactive)

O=C(N/N=C/c1ccc([N+](=O)[O-])o1)c1ccc(O)cc1
fluorescence slope change [20]: -24% (inactive)

CCCCOC(=O)c1ccc(O)cc1
luciferase signal [1]: 88 AU (inactive)

CN1CCC(=C2c3ccccc3CCc3cccnc32)CC1
z-score [2]: 0.04 (inactive)

CC(C)(C)C(=O)C(Oc1ccc(Cl)cc1)n1ccnc1 (stereo unspecified)
z-score [2]: -0.18 (inactive)

CCCCOc1cc(C(=O)OCCN(CC)CC)ccc1N
z-score [2]: 0.26 (inactive)

O=C(Oc1cccc2cccnc12)c1ccccc1
luciferase signal [1]: 44 AU (inactive)

O=C(O)CN(CCN(CC(=O)O)CC(=O)O)CCN(CC(=O)O)CC(=O)O
z-score [2]: 4.38 (active)

CN(C(=O)CN(CCO)CC(=O)N(C)C(C)(C)Cc1ccccc1)C(C)(C)Cc1ccccc1
luciferase signal [1]: 32 AU (inactive)

O=C(Oc1ccccc1C(=O)O)c1ccccc1O
luciferase signal [1]: 64 AU (inactive)

CC1CC(OC(=O)c2ccccc2O)CC(C)(C)C1 (stereo unspecified)
luciferase signal [1]: 140 AU (inactive)

CCN(CC)CCc1nc(-c2ccccc2)no1
fluorescence slope change [20]: 14.4% (inactive)

CCOc1ccc2nc(S(N)(=O)=O)sc2c1
luciferase signal [1]: 40 AU (inactive)

O=c1cc[nH]c(=O)[nH]1
inhibition ([10]; at 0.5 µM): -40% (inactive) | inhibition [10, 21]: -59% | inhibition [10, 22]: -48% | inhibition [10, 23]: -36.2% | inhibition ([11]; at 0.5 µM): -92.2% (inactive) | inhibition [11, 24]: -94.9% | inhibition [11, 25]: -107% | inhibition ([12]; at 0.5 µM): -17.8% (inactive) | inhibition [12, 26]: -14.7% | inhibition [12, 27]: -22.4% | inhibition ([13]; at 0.5 µM): -18% (inactive) | inhibition [13, 28]: -36% | inhibition [13, 29]: -27.8% | inhibition ([14]; at 0.5 µM): -17.4% (inactive) | inhibition [14, 22]: -11.9% | inhibition [14, 23]: -19.1% | inhibition [15, 30]: -12.9% | inhibition ([15]; at 0.5 µM): -25% (inactive) | inhibition [15, 31]: -6.49% | inhibition [16]: -8.86% (inactive) | inhibition [16, 32]: 4.39% | inhibition [16, 33]: -31.7% | inhibition ([17]; at 0.5 µM): -12.8% (inactive) | inhibition [17, 34]: -14.2% | inhibition ([17]; cisplatin combination, at 5 µM): -53.2% | inhibition [17, 35]: -11.4% | inhibition ([17]; single agent, at 5 µM): -17.3% | inhibition ([18]; at 0.5 µM): -17.6% (inactive) | inhibition ([18]; cisplatin combo, at 5 µM): -19.1% | inhibition [18, 36]: -3.59% | inhibition [18, 22]: -29.1% | inhibition ([18]; single agent, at 5 µM): -18.8% | inhibition ([19]; at 0.5 µM): -72% (inactive) | inhibition [19, 37]: -50.2% | inhibition [19, 38]: -82.8% | inhibition ([19]; single agent, at 0.05 µM): 4.62% | inhibition ([19]; single agent, at 5 µM): -35%

CCOc1nc2cccc(C(=O)O)c2n1Cc1ccc(-c2ccccc2-c2nn[nH]n2)cc1
z-score [2]: 0.64 (inactive)

N=C(N)N1CCc2ccccc2C1
z-score [2]: 0.125 (inactive)

C[C@@H](O)[C@H]1C(=O)N2C(C(=O)O)=C(SCCN=CN)C[C@H]12
z-score [2]: -0.195 (inactive) and 0.375 (inactive)

CC(=O)N[C@@H](CC(C)C)C(=O)O
luciferase signal [1]: 56 AU (inactive)

Cc1cccc(C)c1NC(=O)CN1CCN(CCCC(c2ccc(F)cc2)c2ccc(F)cc2)CC1
fluorescence slope change [20]: 64.3% (active)

CCCCCCC[N+](CC)(CC)CCCCc1ccc(Cl)cc1
fluorescence slope change [20]: 178% (active)

CC1(C)[C@@H]2CC[C@@]1(C)C(=O)C2
luciferase signal [1]: 52 AU (inactive)
